Test results as given in ChEMBL document CHEMBL3988442, “University of Dundee, Small-Polar-MMV Screening Library” (2021).
About 13,000 (27%) of roughly 48,000 compounds showed an effect of 50% or more. The list shows a part of the results.

Tested on: Wolbachia pipientis
Assay: Anti-Wolbachia Cell-Based Screen
Assay type: functional
Parameters: scale not given: in the data most compounds retested in dose-response had high values
Settings: 5 µM

| Compound | Percent Effect |
| --- | --- |
| CC(CC(=O)O)CC(=O)Nc1sc2c(c1C(N)=O)CCc1ccccc1-2 (stereo not given) | 127.8% |
| O=C(c1ncccn1)N1C[C@@H]2COC[C@]2(COc2cccnc2)C1 | 108.1% |
| CS(=O)(=O)NCc1cccc(COC2CCCCC2)c1 | 112.9% |
| O=C(c1ccc[nH]1)N1CCCC(c2cc(C(F)(F)F)[nH]n2)C1 (stereo not given) | -9.471% |
| CSCCC(Nc1nc(C)cc(C)n1)C(=O)NCC1CCOCC1 (stereo not given) | 96.94% |
| COc1c(F)cccc1C(=O)NC(C)c1cnn(C)c1 (stereo not given) | 2.584% |
| NC(=O)COc1ccc(CN2CCC(O)(CN3CCCCC3)C2)cc1Cl (stereo not given) | -2.336% |
| COc1coc(CN2CCCC(CCc3ccc(F)c(F)c3)C2)cc1=O (stereo not given) | 29.51% |
| Cc1cnn(CC2CCCN2CC(=O)N(C)CCC#N)c1 (stereo not given) | -15.64% |
| Cc1ccc(N2CCCC(NCc3nc(C)c(C)o3)C2)nn1 (stereo not given) | -3.745% |
| NC(=O)C1=NC2=NS(=O)(=O)c3ccccc3N2N1Cc1ccccc1Cl | -9.423% |
| CC(C)Cc1cc(CNC(=O)c2ccccc2C2CCNC2)no1 (stereo not given) | 0.6659% |
| Cc1csc(CN2CC[C@H]3O[C@H](C(=O)Nc4cccnc4)CC[C@H]32)n1.O=C(O)C(F)(F)F.O=C(O)C(F)(F)F | 273.2% |
| Cc1ccc(CN2CC(C(=O)Nc3ccccc3)C3(CCOCC3)C2)s1.O=C(O)C(F)(F)F (stereo not given) | -15.56% |
| COc1nccnc1-c1cc(NC2CCCC2)nc2[nH]ccc12 | -1.982% |
| O=C(O)CCNC(=O)C1(c2cccc(Br)c2)CCOCC1 | -13.76% |
| COc1ccc(NC(=O)c2ccc[nH]2)c(N2CCN(C(C)=O)CC2)n1 | 6.635% |
| Cc1cnc(CN2CCN(c3ccnc(-c4ccccc4)n3)CC2)cn1 | 144.2% |
| CN(C)C1CCCN(C(=O)c2cccc(-c3ncc[nH]3)c2)CC1 (stereo not given) | 2.392% |
| c1cc(CNCc2ccnc(N3CCOCC3)c2)c2c(c1)OCCO2 | -3.552% |
| Cn1cc(C(=O)N2CCCC(CN3CCCC3=O)C2)cn1 (stereo not given) | 73.94% |
| COC(=O)C1CN(Cc2ccc(-c3ccncc3)cc2F)C[C@@H](C)O1 (stereo not given in full) | 4.503% |
| Cn1ccnc1C(=O)N1CCC(Cn2cc(-c3ccsc3)nn2)CC1 | 0.3036% |

| Compound | Percent Effect |
| --- | --- |
| CN(C)C(=O)c1ccc(CNC(=O)NCCN(C)C2CCCC2)cc1 | 0.2327% |
| O=C(Nc1nnn[nH]1)c1ccc(-n2cccc2)c(F)c1 | -12.4% |
| COc1cc(CN2CC[C@@H](N3CCCCCC3)[C@H](O)C2)cc(Cl)c1OC | 100.3% |
| O=C(CN1CCC2(CCCCC2)C1)NCC(F)(F)F | -17.09% |
| CCN(CC(=O)NC)C(=O)c1csc(Cc2ccccc2)n1 | -20.14% |
| O=C1CC(NS(=O)(=O)c2ccc3ccccc3c2)CN1 (stereo not given) | 96.97% |
| Cc1nc([C@H]2C[C@@H]3CCN(Cc4scnc4C)C[C@H]3O2)no1.O=C(O)C(F)(F)F | -18.74% |
| Cn1cc(CN2C[C@@H]3COC[C@]3(C(=O)NCCc3ccccc3)C2)cn1.O=C(O)C(F)(F)F | 92.46% |
| COc1ccccc1CNc1cnn(CC(F)F)c1 | 103.3% |
| CCc1nc(C)c(C(C)N(C)CCc2ccncc2)s1 (stereo not given) | 1.512% |
| CCn1nc(C)c2c1cnn2CC(=O)Nc1ccc(OC)cc1C | 97.13% |
| CN(C)Cc1ccc(C2CCCCN2C(=O)c2cccc(CO)n2)cc1 (stereo not given) | 7.792% |
| CN(C)C1Cc2ccccc2N(S(=O)(=O)c2cccc(C#N)c2)C1 (stereo not given) | -17.15% |
| Cc1ccc2cc(C(=O)N3CCCN(C)CC3)ccc2n1 | 16.24% |
| O=C(O)C(F)(F)F.c1cc(CNCC2Cn3nncc3CO2)co1 (stereo not given) | -8.195% |
| O=C(O)C(F)(F)F.c1csc(CN2Cc3nccn3CC(Cn3cncn3)C2)n1 (stereo not given) | -6.751% |
| Cc1occc1C(=O)N1CCC2(CCCN(c3ncc(F)cn3)C2)C1.O=C(O)C(F)(F)F (stereo not given) | 116.2% |
| O=C(NCC1CCS(=O)(=O)C1)c1sccc1-c1ccc(F)cc1 (stereo not given) | -6.4% |
| CC(C)NC1CCc2c(ccc(=O)n2CCN2CCCC2=O)C1.O=C(O)C(F)(F)F (stereo not given) | -4.2% |
| CC1CCN(S(=O)(=O)c2cccn(CC(=O)NC(C)(C)C)c2=O)CC1 | -3.132% |
| Cc1ccoc1C(=O)N1Cc2c(Cn3ccnc3)nn(C)c2C1.O=C(O)C(F)(F)F | 12.61% |
| CNc1cc(C)nc(N2CCN(Cc3ccccc3)CC(O)C2)n1 (stereo not given) | 10.53% |
| c1ccc(-c2cccc(-c3ccn(CCN4CCCCC4)n3)c2)nc1 | 2.819% |

| Compound | Percent Effect |
| --- | --- |
| Cc1nc(-c2ccc(CC(=O)N3CCNC(=O)C3)cc2)cs1 | -10.4% |
| CNC(=O)COc1c(F)cc(Br)cc1C(C)=O | 112.4% |
| Cc1ccc(C)c(NC(=O)Nc2c[nH]c(=O)[nH]c2=O)c1 | -8.651% |
| Cn1ccnc1CN1CCN(Cc2ccccc2)[C@@H]2CS(=O)(=O)C[C@@H]21 | 89.31% |
| Cn1nccc1-c1ncc(-c2cc(C(=O)O)n(CC3CC3)c2)cn1 | 118.9% |
| COc1ccccc1CC(=O)NC(CC(=O)O)c1ccc(F)cc1 (stereo not given) | 7.485% |
| O=C(O)CN(C(=O)c1ccccc1)[C@H]1C[C@H]2CCOC[C@H]2C1 | 112.1% |
| Cc1cccc(NC(=O)N2CCCn3cnc(CN4CCCC4)c3C2)c1.O=C(O)C(F)(F)F | -10.04% |
| O=S(=O)(NCc1ccccc1Cn1cncn1)N1CCCCCC1 | 113.8% |
| COc1ccccc1CC(=O)NS(=O)(=O)c1ccc(C#N)cc1 | 90.41% |
| CC(C)NC(=O)N1CCCn2cnc(CO)c2C1.O=C(O)C(F)(F)F | 89.15% |
| Cc1cc(C)n(CCC(=O)OCC(=O)N2CCc3sccc3C2)n1 | 1.296% |
| Cc1cc(S(=O)(=O)NC(C)(C)CN)c(F)cc1F.Cl | 112.3% |
| CC(=O)NC(C)C(=O)Nc1ccc(OCc2cccc(F)c2)cc1C (stereo not given) | -4.537% |
| Cc1ccc(C(O)CNCc2c(C(C)C)nn(C)c2N(C)C)cc1 (stereo not given) | 2.504% |
| COCC1CC2(CCN(Cc3cnn(C)c3)CC2)CN1c1ncccn1.O=C(O)C(F)(F)F.O=C(O)C(F)(F)F (stereo not given) | -8.289% |
| CN(C)C(=O)CC1CC2(CCN(c3ncccn3)CC2)c2ccccc21.O=C(O)C(F)(F)F (stereo not given) | 8.977% |
| CC(=O)c1c(F)cccc1N1CCC(CS(N)(=O)=O)CC1 | -2.597% |
| CC1(C)CCC(C(=O)N2CCCO2)c2ccccc21 (stereo not given) | 6.18% |
| CCOC(C(=O)N1CCn2c(C)nnc2C1)c1ccccc1 (stereo not given) | -1.753% |
| O=C(Cc1cnn(-c2ccccc2)n1)NC(C1CC1)C1CC1 | -0.6445% |
| CS(=O)(=O)CCN1C[C@H](NC(=O)c2cnc(O)cn2)[C@@H](C2CC2)C1 | 5.128% |
| Cc1ccoc1C(=O)N1CCO[C@H]2[C@H](OCC3CCOCC3)CC[C@@H]21 | -7.099% |

| Compound | Percent Effect |
| --- | --- |
| O=C(Cn1cc(I)cn1)N1CCCC1 | 17.91% |
| CN1CCC(c2nnc(CN3CCCC3)n2C2CC2)CC1 | 3.888% |
| CC(C)(C)c1ccc2c(c1)CCN2C(=O)c1nc(=O)[nH][nH]1 | 2.994% |
| O=C(Cc1ccccn1)N1CCC2(CC1)CN(CC1CC1)C(=O)CO2.O=C(O)C(F)(F)F | 15% |
| Cc1ccc(CN(C)C(=O)NCC(C)(C)NS(C)(=O)=O)s1 | 4.932% |
| Cc1cccc(CN2CCc3ncnc(-c4ccsc4)c3CC2)n1.O=C(O)C(F)(F)F | 18.15% |
| Cc1cc(C)c(S(=O)(=O)Nc2ccccc2CC(F)(F)F)cc1C(=O)O | 3.88% |
| CCc1ccc(S(=O)(=O)N2CCCC(c3ncc[nH]3)C2)s1 (stereo not given) | -13.86% |
| COc1ccc2c(c1)CC(C(=O)N(C)Cc1noc3c1CCCC3)CO2 (stereo not given) | -16.58% |
| Cc1ccc(CC(=O)N2Cc3nccn3CC(Cn3cccn3)C2)cc1 (stereo not given) | -9.367% |
| CSCCC(=O)N1CCC(c2nccn2Cc2cscn2)CC1 | -27.24% |
| CC(C)N1CCCC(c2cc(C(F)(F)F)nc3nccn23)C1 (stereo not given) | 97.97% |
| Cl.O=S(=O)(c1ccc(Cl)cc1)N1CCc2nc(C3CCNCC3)ncc2C1 | 112% |
| COCc1nc2n(n1)CCCC2Nc1nc(C2CC2)ns1 (stereo not given) | -6.792% |
| CCNC(=O)CN(CC)S(=O)(=O)c1c(Br)cc2[nH]c(=O)oc2c1Cl | -2.285% |
| OC(CNCCn1cccn1)c1ccc(F)c(F)c1 (stereo not given) | -2.779% |
| CC(=O)N1CCCC1c1nccnc1NCc1cccnc1 (stereo not given) | 106.4% |
| Cc1ccc(CNC(C)c2nnc3n2CCCC3)o1 (stereo not given) | -12.78% |
| CCN1C(=O)CC(c2cnn(C)c2)C12CCN(C(=O)c1ccoc1)CC2 (stereo not given) | 0.4401% |
| NC(=O)C1CCN(C(=O)c2cc(S(=O)(=O)N3CCCC3)cs2)CC1 | 4.91% |
| CCc1nsc(N2CCn3c(nnc3-c3ccccc3)C2)n1 | -13.36% |
